# ± gives the standard deviation of the averaged measurements. In all, about 25,000 sequences were measured (“ln(normalized median fluorescence intensity)”: median about 7.9, highest 2% from about 11 on). Many of the other results were omitted from the sample, so the highest values are more common in it than they were.
# System: PfAP2-I AP2 domain 3 (GST-tagged)
# Test: gcPBM binding intensity (ln(normalized median fluorescence intensity)); higher = stronger DNA binding
# How it was run: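 GST-fused DNA-binding domains of P. falciparum, expressed in E. coli, were applied at about 25 μg on average for 1 h to an Agilent 4 × 180k array of primer-extended double-stranded 36-bp intergenic genomic probes and negative controls. Binding intensity is the highest Masliner-normalised natural-log median intensity across replicate spots of either probe orientation, measured with Alexa488 anti-GST antibody and a 488 nm scan.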
row,Sequence,gcPBM binding intensity (ln)
1,GGGATATTTTAAAGGGTGCATATTATTAAAATAATG,10.7 ± 0.51
2,TGAAAATATATAACGCGTACAAAAAGGAAATACAAT [XGTACX_site3534],8.38 ± 0.64
3,TTTTTTTTTTTTGAAGTGCATTACTTTTTTTGTATT [GTGCAC_site9811],11 ± 0.44
4,ATTATATATATGTGCACACAAAAGATATATATATAT [CACACA_site5205],10.2 ± 0.13
5,TGGGCACCCATATACACACACAAATACAATGATAAA [CACACA_site4762],7.78 ± 0.28
6,ATAAATAAAACAACAGTGCAATAAAATTAGTTGAGG,10.9 ± 0.25
7,ACATTAAAAAATTGTTTGCACTATATAAAATATTAA [GTGCAC_site9728],9.86 ± 0.28
8,CATGAGGTATAAAAGGTGCAAATTAATGAGAACATT,11.1 ± 0.36
9,CATATAAGACAAAAGGTGCAATTTTAATGCTTTTAT [GTGCAC_site9432],9.99 ± 0.071
10,TATCAAAGTAGAAGAGATCGATGTCATATTGTGATG [GTGCAC_negctrl_site42],7.73 ± 0.75
11,TTTATTTGTAACGGTTGTACTTGTATATCATTATGA [XGTACX_site4281],7.72 ± 0.4
12,GATTAATACACATTCTTCCGACATAATAAGAAAAAG [GTGCAC_negctrl_site7],8.04 ± 0.38
13,TTATATTTAGTATATGCACACTTTATGTTTGTTATT [CACACA_site5163],9.29 ± 0.21
14,ATTTTAATAAAATATGTACACACATACACCCATATA [CACACA_site8326],8.15 ± 0.34
15,AGAAGAAATATGTAAAAAATTTTATATTCACACACA [GTGCAC_negctrl_site441],8.15 ± 0.33
16,TATAAATTAAAATCAGTGCATATTTTGAAAAACCTC,9.19 ± 0.41
17,ATATATATGTATACATGTACATATTTTATTATGTGC [XGTACX_site7207],7.9 ± 0.61
18,AACAATATGGATGTATGTACACATATAGAACGTTAT [XGTACX_site7142],7.91 ± 0.72
19,AAATGTTATAACTCTTGAAAAAACAAAATATCATCA [CACACA_negctrl_site1156],7.57 ± 0.49
20,TTATTAAAAATGGTATGTACGCACATAATATATATA [XGTACX_site3230],8.56 ± 0.51
21,TTTTTAAAATATTTAACACACAATTTTAATGCATAA [CACACA_site6036],8.8 ± 0.11
22,CAGGTGCACTATATTACACACGCTTCTTTTTTTTTA [CACACA_site2069],11.7 ± 0.59
23,ATATATATTATATAAGTGCATAATATTCTTTCTTTT,10.5 ± 0.25

row,Sequence,gcPBM binding intensity (ln)
1,ATGAAACAGTAACATTGTACTTTTACAAAAAAATAA [XGTACX_site806],7.7 ± 0.33
2,TTCGCCCTAAATAGAGTGCATTATATATATTAATAT,11.4 ± 0.58
3,TATGTGAATAAATAAGCACACATAAACACATATATA [CACACA_site9359],8.06 ± 0.42
4,TTTTTTAAAATATGGACACACATATATATATATGTA [CACACA_site2784],7.67 ± 0.3
5,ACGGAAAAAGAAAAGGTGCATATGGACACAATATAT,10.85 ± 0.099
6,TACCTTTTTTATGTTGCACACTGGGATGTTTTCTAA [CACACA_site1653],9.51 ± 0.15
7,TTGTTTTCTTTTTCTTTTCTTTTTCTTTTTTCTTTT [GTGCAC_negctrl_site629],7.55 ± 0.73
8,ATATATATTTCTTAAAGTACATAATAATAAAAATAT [XGTACX_site8981],7.79 ± 0.44
9,GTTTATCACAGCCACGCACACATAATATCTGTATAT [CACACA_site5929],8.18 ± 0.59
10,ACGTACTGCCCTAAAGTGCATATATAATATAAACGA [GTGCAC_site9911],10.1 ± 0.34
11,TATATAAATTTAATAACACACATATAAAAATGAATT [CACACA_site2366],7.61 ± 0.55
12,GTAATTTTTTTCTATACACACATATATATAATATAT [CACACA_site2655],8.12 ± 0.58
13,AAAAATATAATATAATGTACACAAAAAAAAAAAATC [XGTACX_site1427],7.93 ± 0.52
14,TATATATATATTTATACACACATTAGTGTAGACATG [CACACA_site8964],8.915 ± 0.021
15,ATATATATATATAATGCACACATTATAAATTATGTA [CACACA_site5802],11.1 ± 0.26
16,ATAAAAAAATTAAATACATGCACATATACACATACA [TGCATGCA_site129],8.17 ± 0.38
17,ACTAGACAAAATATAATGCACACTATTATTTTTATT [CACACA_site2726],10.9 ± 0.65
18,ATAAAACGTACAATGGTGCATATAAATAATATATAT [GTGCAC_site9960],11 ± 0.52
19,TATGTATAAATATATGCACACATATATATATTTATA [CACACA_site9150],8.85 ± 0.26
20,AATTGAAAAATCAGCACACACACAAATACATACATA [CACACA_site3232],8.09 ± 0.4
21,CACAAAATAAATTAAACACACAACATCATAGATGTA [CACACA_site4619],7.21 ± 0.54
22,ATATATATTTTTAATTGTACAGAATTAAAAATATTG [XGTACX_site1967],7.64 ± 0.45
23,TAATATAAAGAAATATCAATAATTTGGGCAAATGCC [GTGCAC_negctrl_site621],7.53 ± 0.45

# Reference: the supplement of paper PMC11417369
